# Test results as given in the supplement of paper PMC6411743.
# ± gives the standard deviation of the averaged measurements. Targets with the largest changes are over-represented here; the source holds about 5,400 in all.
# Molecular target: A0A0A0MT26|P13637|P13637-2|P13637-3 (UniProt P13637)
# Test: NP40-soluble protein abundance relative to vehicle (solubility fold change) (ratio); higher = more soluble protein in presence of GTP
# Procedure: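 Solubility proteome profiling in Jurkat crude lysate. Lysate was treated with Mg-GTP (0.1-10 mM) for 10 min at room temperature and 3 min at 37 °C, then solubilised with 0.8% NP40 and benzonase, followed by ultracentrifugation. Proteins were quantified by TMT10 LC-MS/MS; the value is the NP40-soluble abundance relative to the NP40-processed vehicle, from 3 independent experiments.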
smiles,measurement,setting,value
Nc1nc2c(ncn2[C@@H]2O[C@H](COP(=O)(O)OP(=O)(O)OP(=O)(O)O)[C@@H](O)[C@H]2O)c(=O)[nH]1 [guanosine triphosphate],NP40-soluble protein abundance,concentration: 0.1mM,1.01 ± 0.05
same,NP40-soluble protein abundance,concentration: 0.5mM,1.01 ± 0.028
same,NP40-soluble protein abundance,concentration: 1mM,1.02 ± 0.028
same,NP40-soluble protein abundance,concentration: 2mM,0.982 ± 0.029
same,NP40-soluble protein abundance,concentration: 4mM,1.01 ± 0.042
same,NP40-soluble protein abundance,concentration: 6mM,1 ± 0.0083
same,NP40-soluble protein abundance,concentration: 8mM,1 ± 0.034
same,NP40-soluble protein abundance,concentration: 10mM,0.958 ± 0.047
